Experimental data taken from PubChem BioAssay AID2284189 (EPA ToxCast).
Active and inactive are the calls of the source. How the source made its calls: active means hit-call score of the fitted dose curve at least 0.9, where 1 is the maximum; inactive means score below 0.9.

target: rat Glutamate (Kainate, Non-Selective), conducted at France lab site, Grik1 (gene 29559) (UniProt P22756); test: ERF_FR_LGIC_rGRIK1: Eurofins (ERF) Ion Channel [3H] Kainic acid Binding LeadHunter Assay for rat Glutamate (Kainate, Non-Selective), conducted at France lab site
Procedure: ERF_FR_LGIC_rGRIK1 is a biochemical, single-readout assay that uses extracted gene-proteins in a cell-free assay. Measurements were taken 1 hour after chemical dosing in a 96-well plate. See Glutamate (Kianate, Non-Selective) Rat Ion Channel [3H]- Kainic acid Binding Assay, Cerep.ERF_FR_LGIC_rGRIK1 is an assay component calculated from the ERF_FR_LGIC_rGRIK1 assay. It is designed to measure radioligand binding using a type of binding reporter as detected by scintillation counting with radiometry technology.Data from the assay component ERF_FR_LGIC_rGRIK1 was analyzed at the assay endpoint, ERF_FR_LGIC_rGRIK1, in the positive analysis fitting direction relative to DMSO as the negative control and baseline of activity. Using a type of binding reporter, loss-of-signal activity can be used to understand changes in binding as they relate to gene GRIK1. To generalize the intended target to other relatable targets, this assay endpoint is annotated to the ion channel intended target family, where the subfamily is ligand-gated (glutamate, Ionotropic).
Glutamate kainite receptor containing membranes are prepared from brain cortices from male Wistar rats in Tris-HCl buffer pH 7.4. A 10 mg aliquot is incubated with 5 nM [3H]Kainic acid for 60 minutes at 4C. […] Membranes are filtered and washed, the filters are then counted to determine [3H]Kainic acid specifically bound.

Chain of rat Glutamate (Kainate, Non-Selective), conducted at France lab site, Grik1 (gene 29559) (P22756 whole entry, looked up): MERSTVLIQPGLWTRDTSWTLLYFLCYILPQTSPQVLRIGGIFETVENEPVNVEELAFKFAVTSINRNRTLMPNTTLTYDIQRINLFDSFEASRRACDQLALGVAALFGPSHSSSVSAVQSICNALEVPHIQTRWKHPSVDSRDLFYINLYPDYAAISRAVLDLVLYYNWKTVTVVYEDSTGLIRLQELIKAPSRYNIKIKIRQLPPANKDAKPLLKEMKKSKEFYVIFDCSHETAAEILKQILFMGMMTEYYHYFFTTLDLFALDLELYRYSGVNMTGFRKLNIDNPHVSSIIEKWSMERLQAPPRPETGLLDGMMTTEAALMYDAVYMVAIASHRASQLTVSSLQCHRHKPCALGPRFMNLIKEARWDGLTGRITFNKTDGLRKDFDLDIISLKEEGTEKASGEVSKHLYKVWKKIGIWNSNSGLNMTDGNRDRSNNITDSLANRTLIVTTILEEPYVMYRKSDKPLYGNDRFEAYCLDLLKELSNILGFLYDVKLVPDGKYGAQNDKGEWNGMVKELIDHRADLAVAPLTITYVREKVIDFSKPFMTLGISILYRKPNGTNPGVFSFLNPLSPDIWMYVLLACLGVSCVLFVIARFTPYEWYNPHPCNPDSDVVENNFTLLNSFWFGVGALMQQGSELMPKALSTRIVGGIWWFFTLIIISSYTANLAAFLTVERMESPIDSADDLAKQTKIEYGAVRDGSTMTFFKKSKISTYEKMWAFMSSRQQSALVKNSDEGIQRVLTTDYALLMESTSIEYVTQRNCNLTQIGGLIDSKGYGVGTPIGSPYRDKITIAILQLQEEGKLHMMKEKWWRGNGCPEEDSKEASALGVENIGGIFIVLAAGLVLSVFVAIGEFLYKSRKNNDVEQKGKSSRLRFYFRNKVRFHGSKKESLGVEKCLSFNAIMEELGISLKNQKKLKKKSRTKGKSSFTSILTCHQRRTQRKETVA

SMILES	AC50
O=C(/C=C/c1ccc(O)cc1)CC(=O)/C=C/c1ccc(O)cc1	2870 nM (active)
